# Data as given in PubChem BioAssay (EPA / NIEHS).
# Inconclusive results are not listed. Calls of active or inactive are those of the source. The calls were made as follows: active = hit-call score of the fitted dose curve at least 0.9, where 1 is the maximum; inconclusive = response in the unintended direction; inactive = score below 0.9.
# Assays:
# [1] = TOX21_p53_BLA_p4_viability: Viability Assessment in the Tox21 HCT-116 p53 Agonism Beta-lactamase Assay, Phase 4 (AID 2283597);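 also: hits lower the luminescence signal meaning cytotoxicity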
# Method in brief: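 Cytotoxicity as reduced cellular ATP (CellTiter-Glo luminescence, 30 min room temperature), measured in the same wells following the CCF4 FRET p53 reading. Human HCT-116 cells received compounds in DMSO (217-fold dilution) for 16 h.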
# [2] = TOX21_p53_BLA_p5_viability: Viability Assessment in the Tox21 HCT-116 p53 Agonism Beta-lactamase Assay, Phase 5 (AID 2283600)
# Method in brief: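 Viability came from CellTiter-Glo ATP luminescence, read after 30 min at room temperature. Before this, HCT-116 p53-bla cells (4000/well) had 16 hours of compound exposure at 37C, with DMSO stocks diluted 217-fold on transfer.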
# [3] = molecular target: Cellular tumor antigen p53 (Homo sapiens) (UniProt P04637); assay: TOX21_p53_BLA_p3_ratio: Tox21 HCT-116 p53 Agonism Beta-lactamase Assay, Ratio, Phase 3 (AID 2283596)
# Method in brief: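 Cells were seeded at 4000/well, rested 5 h at 37C, then dosed with DMSO compound solutions (217-fold dilution) for 16 h. CCF4-AM substrate was loaded for 2 h at room temperature, and the 460/530 nm emission ratio was fitted for gain of signal versus DMSO.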
# [4] = molecular target: Thyroid hormone receptor alpha (Rattus norvegicus) + Thyroid hormone receptor beta (Rattus norvegicus) (UniProt P18113+P63059); assay: TOX21_TR_LUC_GH3_Antagonist_Followup: Tox21 GH3 Thyroid Hormone Receptor Antagonism Luciferase Follow-Up Assay (AID 2283942)
# Method in brief: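 Luminescence read-out (ONE-Glo, 30 min at room temperature) in GH3 reporter cells challenged with 1.0 nM T3 final. Compounds ran at 92 uM to 5nM over 15 concentrations for 24 h; DMSO served as negative control and baseline.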
# THRB (gene 7068) [5] = molecular target: THRB (gene 7068) (UniProt P10828); assay: TOX21_TRB_BLA_Antagonist_Followup_ratio: Tox21 Thyroid Hormone Receptor beta Antagonism Beta-lactamase (BLA) Follow-Up Assay, Ratio (AID 2283958)
# Method in brief: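 Read-out: blue/green (460:530 nm) ratio of cleaved to uncleaved CCF4-AM after 2 h at room temperature, fitted against DMSO baseline. HEK293T UAS-bla cells carrying GAL4-human TRβ LBD were exposed 18 h, 37C/5% CO2.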
# [6] = TOX21_TRB_BLA_Antagonist_Followup_viability: Viability Assessment in the Tox21 Thyroid Hormone Receptor beta Antagonism Beta-lactamase (BLA) Follow-Up Assay (AID 2283961)
# Method in brief: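 ATP-based CellTiter-Glo luminescence (30 min, room temperature) run in the same wells as the TRβ-bla readout. Cells: GeneBLAzer HEK293T expressing GAL4-TRβ LBD, exposed 18 h at 37C to compounds at 11 concentrations in triplicate, stripped-serum medium.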
# [7] = molecular target: Retinoic acid receptor RXR-alpha (Homo sapiens) (UniProt P19793); assay: TOX21_TR_RXR_BLA_Antagonist_Followup_ratio: Tox21 Thyroid Hormone Receptor beta Retinoid X Receptor alpha (RXRa) Antagonism Beta-lactamase (BLA) Follow-Up Assay, Ratio (AID 2283972)
# Method in brief: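 After 5 h attachment at 37C, HEK293T RXRa-bla cells (2,500/well, 2% charcoal-stripped FBS, no phenol red) received compounds at 11 concentrations in triplicate for 16 h. Beta-lactamase read as 460:530 nm ratio after 2 h RT substrate loading.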
# [8] = TOX21_TR_RXR_BLA_Antagonist_Followup_viability: Viability Assessment in the Tox21 Thyroid Hormone Receptor beta Retinoid X Receptor alpha (RXRa) Antagonism Beta-lactamase (BLA) Follow-Up Assay (AID 2283979)
# Method in brief: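 RXRa-bla HEK293T cells (2,500/well, phenol red-free DMEM, 2% charcoal-stripped FBS) were attached 5 h, then exposed to compounds at 11 concentrations in triplicate for 16 h at 37C. Viability measured by CellTiter-Glo ATP luminescence, bidirectional fitting versus DMSO.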
# [9] = molecular target: Cellular tumor antigen p53 (Homo sapiens) (UniProt P04637); assay: TOX21_p53_BLA_p4_ratio: Tox21 HCT-116 p53 Agonism Beta-lactamase Assay, Ratio, Phase 4 (AID 2283601)
# Method in brief: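 HCT-116 p53 beta-lactamase reporter cells (4000/well) preincubated 5 h, then compound (217-fold dilution of DMSO stock) for 16 h at 37C. CCF4-AM substrate added 2 h at room temperature; 460/530 nm emission ratio fitted upward versus DMSO.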
# THRA (gene 7067) = THRA (gene 7067) (UniProt P10827); assay: TOX21_TRA_COA_Antagonist_Followup_ratio: Tox21 Thyroid Hormone Receptor alpha Antagonism through Coactivator Recruitment Follow-Up Assay, Ratio (AID 2283953)
# Method in brief: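 We measured antagonism of T3-type coactivator recruitment using a TR-FRET ratio (emission 520 and 495 nm) between a Tb-labelled anti-GST antibody on TRα LBD (2.5 nM) and SRC-2 peptide (200 nM). Activity was scaled between DMSO and T3 wells.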
# THRB (gene 7068) [10] = molecular target: THRB (gene 7068) (UniProt P10828); assay: TOX21_TRB_COA_Antagonist_Followup_ratio: Tox21 Thyroid Hormone Receptor beta Antagonism through Coactivator Recruitment Follow-Up Assay, Ratio (AID 2283967)
# Method in brief: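 GST-TRb LBD 5.0 nM + 0.10% BSA, compound added; fluorescein-SRC-2 peptide 200 nM, Tb-anti-GST Ab 2 nM. TR-FRET, ex 340 / em 520:495 ratio. Norm: DMSO 0%, T3 100%.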
# [11] = molecular target: Cellular tumor antigen p53 (Homo sapiens) (UniProt P04637); assay: TOX21_p53_BLA_p5_ratio: Tox21 HCT-116 p53 Agonism Beta-lactamase Assay, Ratio, Phase 5 (AID 2283599)
# Method in brief: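 HCT-116 p53-bla cells (4000/well) plated 5 h, dosed with compound (217-fold DMSO dilution) for 16 h at 37 C; CCF4-AM substrate 2 h at room temperature. Activity is the 460/530 nm emission ratio (405 nm excitation), fitted in gain-of-signal direction versus DMSO.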
# Chain of Cellular tumor antigen p53 (Homo sapiens) (P04637 whole entry, looked up): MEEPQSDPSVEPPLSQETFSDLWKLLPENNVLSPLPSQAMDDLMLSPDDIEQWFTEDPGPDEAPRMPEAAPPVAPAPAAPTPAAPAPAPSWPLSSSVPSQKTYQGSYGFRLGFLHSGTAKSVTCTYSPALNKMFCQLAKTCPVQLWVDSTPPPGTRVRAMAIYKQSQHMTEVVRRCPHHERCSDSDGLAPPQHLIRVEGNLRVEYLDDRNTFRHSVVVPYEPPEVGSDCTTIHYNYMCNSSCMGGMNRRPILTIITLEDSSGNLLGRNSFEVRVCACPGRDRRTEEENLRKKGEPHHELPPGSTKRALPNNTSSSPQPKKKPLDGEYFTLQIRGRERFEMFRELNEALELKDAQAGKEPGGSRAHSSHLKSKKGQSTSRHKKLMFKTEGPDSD
# Chain of THRB (gene 7068) (P10828 whole entry, looked up, the tested form may be a part): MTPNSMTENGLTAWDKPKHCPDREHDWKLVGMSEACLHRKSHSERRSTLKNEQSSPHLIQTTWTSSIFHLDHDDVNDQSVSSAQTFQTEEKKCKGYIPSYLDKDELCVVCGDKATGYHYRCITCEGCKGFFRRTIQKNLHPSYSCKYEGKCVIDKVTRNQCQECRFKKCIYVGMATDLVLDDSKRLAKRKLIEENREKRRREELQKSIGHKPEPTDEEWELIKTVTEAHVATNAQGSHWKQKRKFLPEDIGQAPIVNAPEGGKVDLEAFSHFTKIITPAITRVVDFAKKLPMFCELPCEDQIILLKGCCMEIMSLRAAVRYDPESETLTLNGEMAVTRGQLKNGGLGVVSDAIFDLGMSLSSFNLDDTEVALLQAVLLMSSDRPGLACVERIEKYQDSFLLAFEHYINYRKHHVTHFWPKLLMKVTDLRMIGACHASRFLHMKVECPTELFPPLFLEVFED
# Chain of Retinoic acid receptor RXR-alpha (Homo sapiens) (P19793 whole entry, looked up): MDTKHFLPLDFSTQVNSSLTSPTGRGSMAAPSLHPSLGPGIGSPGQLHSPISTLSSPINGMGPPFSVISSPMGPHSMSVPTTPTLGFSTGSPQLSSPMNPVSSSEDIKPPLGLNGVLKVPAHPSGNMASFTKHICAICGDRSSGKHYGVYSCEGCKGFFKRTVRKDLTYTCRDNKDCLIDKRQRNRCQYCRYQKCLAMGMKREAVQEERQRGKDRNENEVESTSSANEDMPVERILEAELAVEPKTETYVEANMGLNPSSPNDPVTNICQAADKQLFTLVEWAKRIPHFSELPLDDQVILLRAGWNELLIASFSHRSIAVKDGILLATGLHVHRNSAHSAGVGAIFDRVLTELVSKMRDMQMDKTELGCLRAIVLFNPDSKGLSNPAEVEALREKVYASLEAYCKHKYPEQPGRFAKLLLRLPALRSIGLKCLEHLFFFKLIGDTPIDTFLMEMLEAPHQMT
# Chain of THRA (gene 7067) (P10827 whole entry, looked up, the tested form may be a part): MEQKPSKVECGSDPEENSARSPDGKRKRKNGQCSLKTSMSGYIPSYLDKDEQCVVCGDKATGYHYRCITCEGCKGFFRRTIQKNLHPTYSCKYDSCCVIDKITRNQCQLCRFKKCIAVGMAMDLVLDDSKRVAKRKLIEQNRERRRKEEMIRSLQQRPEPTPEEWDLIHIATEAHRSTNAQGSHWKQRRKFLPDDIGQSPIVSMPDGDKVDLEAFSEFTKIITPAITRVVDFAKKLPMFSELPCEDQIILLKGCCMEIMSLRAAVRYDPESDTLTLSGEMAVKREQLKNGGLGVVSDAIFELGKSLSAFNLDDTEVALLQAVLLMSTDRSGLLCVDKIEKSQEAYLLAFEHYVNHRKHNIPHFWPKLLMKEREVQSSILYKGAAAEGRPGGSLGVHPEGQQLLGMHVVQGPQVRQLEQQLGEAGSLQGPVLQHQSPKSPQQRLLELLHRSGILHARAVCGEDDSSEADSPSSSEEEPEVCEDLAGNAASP
smiles,measurement,setting,value
CC/C=C(\C(=O)N[C@@H]1C(=O)N2C(C(=O)OCOC(=O)C(C)(C)C)=C(COC(N)=O)CS[C@H]12)c1csc(N)n1,outcome,[1],inactive
same,outcome,[2],inactive
NNc1nnc(Cc2ccncc2)c2ccccc12,outcome,[3],inactive
same,outcome,[4],inactive
same,outcome,THRB (gene 7068) [5],inactive
same,outcome,[6],inactive
same,outcome,[7],inactive
same,outcome,[8],inactive
O=C(O)c1cc(O)c2c(c1)[O][Bi][O]2,outcome,[1],inactive
CN1CCC(=C2c3ccccc3CCc3sccc32)CC1,outcome,[1],inactive
O=C1OC(OC(=O)c2cccnc2Nc2cccc(C(F)(F)F)c2)c2ccccc21 (stereo unspecified),outcome,[3],inactive
same,outcome,[2],inactive
same,outcome,[9],inactive
same,outcome,[4],inactive
same,outcome,THRA (gene 7067),inactive
same,outcome,THRB (gene 7068) [5],inactive
same,outcome,THRB (gene 7068) [10],inactive
same,outcome,[7],inactive
CCCCCCCCCCCCCCBr,outcome,[1],inactive
same,outcome,[2],inactive
same,outcome,[9],inactive
CCNC(=O)NCCCOc1cccc(CN2CCCCC2)c1,outcome,[3],inactive
same,outcome,[9],inactive
c1ccc2c(CCC3CCNCC3)c[nH]c2c1,outcome,[11],inactive
same,outcome,[2],inactive
same,outcome,[9],inactive
Cn1nnnc1SCC1=C(C(=O)O)N2C(=O)[C@@H](NC(=O)[C@H](OC=O)c3ccccc3)[C@H]2SC1,outcome,[2],inactive
Cc1ccccc1N=Nc1ccc(N=Nc2c(O)ccc3ccccc23)c(C)c1,outcome,[2],inactive
c1cnc2cc3c(cc2n1)[C@@H]1CNC[C@H]3C1,outcome,[11],inactive
same,outcome,[9],inactive
CC(C)N(C)C,outcome,[11],inactive
CO[C@@]1(NC(=O)CSC[C@@H](N)C(=O)O)C(=O)N2C(C(=O)O)=C(CSc3nnnn3C)CS[C@@H]21,outcome,[11],inactive
same,outcome,[2],inactive
CN(C)CCC=C1c2ccccc2C(C)(C)c2ccccc21,outcome,[11],inactive
CC(C(=O)O)c1ccc2c(c1)CC(=O)c1ccccc1S2 (stereo unspecified),outcome,[1],inactive
same,outcome,[9],inactive
